According to the supplement of paper PMC12494721:
Structures can show the parent of a compound that is named as a salt.

tested on: Escherichia coli IAI1; test: growth (OD595) fold change vs plate DMSO controls (fold change (ratio)); higher = more growth; conditions: incubation time: 27 h, anaerobic, 37 °C
Outline: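 Shaken 96-well cultures in mGAM, grown anaerobically for 27 h at 37 °C, were read at 595 nm. OD came from blank-subtracted readings, corrected for background with 20 µM compound solutions in water and scaled by a calibration factor of 5. Growth is the fold change versus the plate's median DMSO control. Values average 2 biological replicates, and any fold change above 1.5 is NA.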

Structure (SMILES) | growth
CCCCCCC[N+](CC)(CC)CCCCc1ccc(Cl)cc1 [Clofilium tosylate] (20 µM) | 0.984
N=C(N)NCC1COC2(CCCCC2)O1 (centres undefined) [Guanadrel sulfate] (20 µM) | 0.972
CCCC(CCC)C(=O)O[C@H]1C[C@H]2CC[C@@H](C1)[N+]2(C)C [Anisotropine Methylbromide] (20 µM) | 1.07
COc1ccc2c(c1)c(CC(=O)OCC(=O)O)c(C)n2C(=O)c1ccc(Cl)cc1 [Acemetacin] (20 µM) | 1.03
CN1CCCN=C1/C=C/c1cccc(O)c1 [Oxantel pamoate] (20 µM) | 1.04
COc1c(O[C@@H]2O[C@H](CO)[C@@H](O)[C@H](O)[C@H]2O)cc2c(c1OC)-c1ccc(SC)c(=O)cc1[C@@H](NC(C)=O)CC2 [Thiocolchicoside] (20 µM) | 1
Cc1c(Nc2ncccc2C(=O)O)cccc1C(F)(F)F [Flunixin meglumine] (20 µM) | 1.04
C#C[C@]1(OC(C)=O)CC[C@H]2[C@@H]3CCC4=CC(=NO)CC[C@@H]4[C@H]3CC[C@@]21CC (mixture of isomers) [Norgestimate] (20 µM) | 0.998
CC12CC3CC(C)(C1)CC(N)(C3)C2 [Memantine hydrochloride] (20 µM) | 0.987
CC(CCc1ccccc1)NCC(O)c1ccc(O)c(C(N)=O)c1 (centres undefined) [Labetalol hydrochloride] (20 µM) | 0.963
CCCCc1oc2ccc(NS(C)(=O)=O)cc2c1C(=O)c1ccc(OCCCN(CCCC)CCCC)cc1 [Dronedarone hydrochloride] (20 µM) | 1.09
CCN1CCCC(OC(=O)C(c2ccccc2)c2ccccc2)C1 (centres undefined) [Piperidolate hydrochloride] (20 µM) | 1.01
C[C@]1(Cn2ccnn2)[C@H](C(=O)O)N2C(=O)C[C@H]2S1(=O)=O [Tazobactam] (20 µM) | 1
O=C(CCCN1CCN(c2ccccn2)CC1)c1ccc(F)cc1 [Azaperone] (20 µM) | 1.24
CC(=O)Nc1c(I)c(NC(C)=O)c(I)c(C(=O)O)c1I [Diatrizoic acid dihydrate] (20 µM) | 1.05
CN[C@@H]1[C@@H](O)[C@@H](O[C@@H]2[C@@H](O)[C@H](O[C@H]3OC(CN)=CC[C@H]3N)[C@@H](N)C[C@H]2N)OC[C@]1(C)O [Sisomicin sulfate] (20 µM) | 0.99
CC(CN(C)C)C(C)(O)Cc1ccc(Cl)cc1 (centres undefined) [Clobutinol hydrochloride] (20 µM) | 1.01
CC(=O)[C@H]1CC[C@H]2[C@@H]3C[C@H](C)C4=CC(=O)CC[C@]4(C)[C@H]3[C@@H](O)C[C@]12C [Medrysone] (20 µM) | 1.03
CC(C(=O)O)c1ccc(-c2ccccc2)c(F)c1 (centres undefined) [Flurbiprofen] (20 µM) | 1
CCOC(=O)/C=C(C)/C=C/C=C(C)/C=C/c1c(C)cc(OC)c(C)c1C [Etretinate] (20 µM) | 0.971

Structure (SMILES) | growth
c1ccc2c(CC3=NCCN3)cccc2c1 [Naphazoline hydrochloride] (20 µM) | 0.633
CCCCC(=O)N(Cc1ccc(-c2ccccc2-c2nnn[nH]2)cc1)[C@H](C(=O)O)C(C)C [Valsartan] (20 µM) | 1.19
COc1ccccc1O [Guaiacol] (20 µM) | 1
OC[C@H]1O[C@@H](O[C@@H]2[C@@H](CO)OC(O)(CO)[C@H]2O)[C@H](O)[C@@H](O)[C@H]1O (mixture of isomers) [Lactulose] (50 µM) | 0.906
CC(C)COC(=O)OCN1C(=O)CN(CCN2CC(=O)N(COC(=O)OCC(C)C)C(=O)C2)CC1=O [Sobuzoxane] (20 µM) | 0.991
NS(=O)(=O)c1cc2c(cc1C(F)(F)F)NC(Cc1ccccc1)NS2(=O)=O (centres undefined) [Bendroflumethiazide] (20 µM) | 1.01
CCOC(=O)[C@H](CCc1ccccc1)N[C@H]1CCc2ccccc2N(CC(=O)O)C1=O [Benazepril hydrochloride] (20 µM) | 1
CC(=O)Oc1cc(C(C)C)c(OCCN(C)C)cc1C [Moxisylyte hydrochoride] (20 µM) | 1.04
O=C1c2c(O)ccc(O)c2C(=O)c2c(NCCNCCO)ccc(NCCNCCO)c21 [Mitoxantrone dihydrochloride] (20 µM) | 0.831
Nc1cccc2c1C(=O)N(C1CCC(=O)NC1=O)C2=O (centres undefined) [Pomalidomide] (20 µM) | 1.02
CCCCOc1ccc(C(=O)CCN2CCCCC2)cc1 [Dyclonine hydrochloride] (20 µM) | 0.992
OCC(O)CN1CCN(c2ccccc2)CC1 (centres undefined) [Dropropizine] (20 µM) | 1.02
CN(C)CCC(c1ccc(Cl)cc1)c1ccccn1 (centres undefined) [Chlorpheniramine maleate] (20 µM) | 0.712
CNCC(O)c1ccc(OC(=O)C(C)(C)C)c(OC(=O)C(C)(C)C)c1 (centres undefined) [Dipivefrin hydrochloride] (20 µM) | 1.07
CC(=O)O[C@H]1C[C@@]2(C)[C@@H](C[C@@H](O)[C@H]3[C@@]4(C)CC[C@@H](O)[C@@H](C)[C@@H]4CC[C@@]32C)/C1=C(\CCC=C(C)C)C(=O)O [Fusidic acid sodium salt] (20 µM) | 1.02
CCOc1ccccc1OCC1CNCCO1 (centres undefined) [Viloxazine hydrochloride] (20 µM) | 0.991
OC[C@H]1O[C@@H](O[C@H]2[C@H](O)[C@@H](O)[C@H](O)O[C@@H]2CO)[C@H](O)[C@@H](O)[C@H]1O [Lactose] (50 µM) | 1.02
CCC(=O)c1ccc(O)cc1 [Paroxypropione] (20 µM) | 0.989
CCOc1ccc2ccccc2c1C(=O)N[C@@H]1C(=O)N2[C@@H]1SC(C)(C)[C@@H]2C(=O)O [Nafcillin sodium salt monohydrate] (20 µM) | 0.973
